PubChem BioAssay
Calls of active or inactive are those of the source.

Experiments:
[1] = small molecules captured by biotinylated probe aFSTL3 – biochemical, small-molecule microarray, fluorescence 635/667, stem cell growth factor project, primary screen (AID 1064); details: higher = more signal;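 further: measures binding of the biotinylated anti-FSTL3 antibody to printed compounds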
[2] = binders from COS7 lysate, DM2A8 probe, primary screen, torsin A project, cell lysate, small-molecule microarray, fluorescence 635/667 (AID 1065); details: higher = more signal, COS7 lysate expressing mutant human TOR1A
[3] = small molecules captured by biotinylated probe aFGF2 – biochemical, small-molecule microarray, fluorescence 635/667, stem cell growth factor project, primary screen (AID 1067); details: higher = more signal;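 further: measures binding of biotinylated aFGF2 protein to printed compounds on slides; z-score merges feature fluorescence and signal-to-noise across triplicate slides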
[4] = small molecules captured by biotinylated probe aFGF10 – biochemical, small-molecule microarray, fluorescence 635/667, stem cell growth factor project, primary screen (AID 1071); details: higher = more signal;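 further: score merges 667 nm spot intensity and signal to noise from triplicate slides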
[5] = target: Neurogenic locus notch homolog protein 2 (Homo sapiens) (UniProt Q04721); test: small molecules binding Notch2 protein – biochemical, small-molecule microarray, 635 nm fluorescence, stem cell growth factors, primary screen (AID 1073); details: higher = more signal
Sequence of Neurogenic locus notch homolog protein 2 (Homo sapiens) (Q04721 whole entry, looked up, canonical isoform): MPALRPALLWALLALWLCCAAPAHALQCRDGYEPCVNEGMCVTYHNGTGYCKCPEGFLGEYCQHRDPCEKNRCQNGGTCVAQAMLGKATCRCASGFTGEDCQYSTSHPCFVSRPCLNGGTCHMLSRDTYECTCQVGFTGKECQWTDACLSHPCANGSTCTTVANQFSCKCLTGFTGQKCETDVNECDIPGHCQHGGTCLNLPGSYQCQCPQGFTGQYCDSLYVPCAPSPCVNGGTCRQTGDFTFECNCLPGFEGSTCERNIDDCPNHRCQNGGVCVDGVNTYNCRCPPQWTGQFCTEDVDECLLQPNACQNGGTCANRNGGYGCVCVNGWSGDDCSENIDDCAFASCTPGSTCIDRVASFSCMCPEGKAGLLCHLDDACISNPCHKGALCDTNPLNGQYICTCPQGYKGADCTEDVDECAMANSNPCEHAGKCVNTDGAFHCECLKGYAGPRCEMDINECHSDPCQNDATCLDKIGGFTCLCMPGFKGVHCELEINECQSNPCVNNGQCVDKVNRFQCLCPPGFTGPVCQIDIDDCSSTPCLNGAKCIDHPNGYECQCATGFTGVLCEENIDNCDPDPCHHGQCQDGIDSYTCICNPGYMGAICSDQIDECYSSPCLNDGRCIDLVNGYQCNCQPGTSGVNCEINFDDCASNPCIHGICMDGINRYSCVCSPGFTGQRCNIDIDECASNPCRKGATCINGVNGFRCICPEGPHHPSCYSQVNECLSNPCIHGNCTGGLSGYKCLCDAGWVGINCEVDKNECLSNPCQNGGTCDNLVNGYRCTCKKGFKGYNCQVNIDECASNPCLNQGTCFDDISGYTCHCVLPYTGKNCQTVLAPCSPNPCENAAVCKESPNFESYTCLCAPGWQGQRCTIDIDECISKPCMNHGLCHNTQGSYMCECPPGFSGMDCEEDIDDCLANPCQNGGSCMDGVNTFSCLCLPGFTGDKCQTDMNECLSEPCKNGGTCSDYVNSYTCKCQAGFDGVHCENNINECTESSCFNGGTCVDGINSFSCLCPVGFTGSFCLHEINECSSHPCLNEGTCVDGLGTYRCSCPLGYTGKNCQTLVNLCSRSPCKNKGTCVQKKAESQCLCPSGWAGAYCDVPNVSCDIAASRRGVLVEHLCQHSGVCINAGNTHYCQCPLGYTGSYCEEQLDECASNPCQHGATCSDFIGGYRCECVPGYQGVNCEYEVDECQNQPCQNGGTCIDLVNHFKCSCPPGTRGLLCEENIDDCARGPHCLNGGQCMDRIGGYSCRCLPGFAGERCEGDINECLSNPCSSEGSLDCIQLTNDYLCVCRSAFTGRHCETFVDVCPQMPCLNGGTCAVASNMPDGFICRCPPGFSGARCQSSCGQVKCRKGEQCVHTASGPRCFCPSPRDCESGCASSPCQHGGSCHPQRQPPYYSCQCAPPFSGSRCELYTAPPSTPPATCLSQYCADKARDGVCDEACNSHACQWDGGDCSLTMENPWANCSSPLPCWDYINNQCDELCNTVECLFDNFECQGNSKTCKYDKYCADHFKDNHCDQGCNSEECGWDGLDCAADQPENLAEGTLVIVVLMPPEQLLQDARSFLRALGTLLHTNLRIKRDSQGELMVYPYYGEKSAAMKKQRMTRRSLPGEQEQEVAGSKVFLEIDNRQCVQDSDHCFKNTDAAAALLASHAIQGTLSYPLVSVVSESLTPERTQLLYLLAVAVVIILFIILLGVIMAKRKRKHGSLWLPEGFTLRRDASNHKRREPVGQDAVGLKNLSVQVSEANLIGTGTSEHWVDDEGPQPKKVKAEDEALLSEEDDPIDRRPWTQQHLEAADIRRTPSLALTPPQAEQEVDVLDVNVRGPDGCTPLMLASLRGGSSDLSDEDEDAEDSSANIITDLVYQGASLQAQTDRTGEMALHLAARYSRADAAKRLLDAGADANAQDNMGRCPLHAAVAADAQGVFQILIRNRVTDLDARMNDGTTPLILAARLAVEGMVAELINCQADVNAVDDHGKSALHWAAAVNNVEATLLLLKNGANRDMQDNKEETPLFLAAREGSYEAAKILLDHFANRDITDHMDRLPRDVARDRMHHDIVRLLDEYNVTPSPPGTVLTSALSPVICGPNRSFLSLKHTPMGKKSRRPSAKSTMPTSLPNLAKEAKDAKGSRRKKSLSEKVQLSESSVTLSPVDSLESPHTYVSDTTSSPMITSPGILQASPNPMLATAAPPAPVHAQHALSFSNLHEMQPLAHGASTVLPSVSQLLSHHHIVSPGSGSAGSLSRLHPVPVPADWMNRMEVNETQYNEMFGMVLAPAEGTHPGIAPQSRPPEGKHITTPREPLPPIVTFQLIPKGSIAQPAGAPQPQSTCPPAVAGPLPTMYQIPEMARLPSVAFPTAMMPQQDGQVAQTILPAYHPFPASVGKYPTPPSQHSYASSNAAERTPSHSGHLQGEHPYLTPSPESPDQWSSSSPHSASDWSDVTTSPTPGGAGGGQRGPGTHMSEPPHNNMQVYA

[6] = target: Pro-neuregulin-1, membrane-bound isoform (Homo sapiens) (UniProt Q02297); test: small molecules binding neuregulin-1 protein – biochemical, small-molecule microarray, fluorescence 635/667, psychiatric disease protein project, primary screen (AID 1075); details: NRG1 binding, 635 nm fluorescence, higher = more signal;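 further: score combines 667 nm spot fluorescence with signal to noise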
Sequence of Pro-neuregulin-1, membrane-bound isoform (Homo sapiens) (Q02297 whole entry, looked up, the tested form may be a part, canonical isoform): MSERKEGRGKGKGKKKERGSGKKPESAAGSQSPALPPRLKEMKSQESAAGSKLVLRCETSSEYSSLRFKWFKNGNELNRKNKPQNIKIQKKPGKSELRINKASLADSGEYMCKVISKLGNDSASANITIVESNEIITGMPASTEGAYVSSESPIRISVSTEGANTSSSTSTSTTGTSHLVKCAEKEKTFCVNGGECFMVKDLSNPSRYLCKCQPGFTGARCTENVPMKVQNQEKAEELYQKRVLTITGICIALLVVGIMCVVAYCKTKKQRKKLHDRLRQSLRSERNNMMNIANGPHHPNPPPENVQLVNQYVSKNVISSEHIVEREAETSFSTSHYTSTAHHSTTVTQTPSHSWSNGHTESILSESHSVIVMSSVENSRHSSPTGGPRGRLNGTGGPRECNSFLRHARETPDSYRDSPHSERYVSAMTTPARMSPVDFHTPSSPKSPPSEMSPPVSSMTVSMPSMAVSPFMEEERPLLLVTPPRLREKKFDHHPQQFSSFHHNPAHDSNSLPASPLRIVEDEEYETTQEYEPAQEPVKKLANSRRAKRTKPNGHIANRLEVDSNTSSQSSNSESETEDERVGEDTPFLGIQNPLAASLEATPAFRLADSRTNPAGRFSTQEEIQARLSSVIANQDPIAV

[7] = system: Neuregulin-1 EGF-like domain; test: small molecules binding NRG1 EGF domain – biochemical, small-molecule microarray, 635 nm fluorescence, primary screen (AID 1081); details: higher = more signal;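 further: binding of the protein to compounds printed on small-molecule microarray slides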
[8] = FRG1 expression reporter modulators in myotubes – cell-based, C2C12 myotubes, firefly/Renilla luciferase, luminescence, FRG1 inhibition for FSHD, primary screen (AID 1084); details: FRG1 promoter luciferase, higher = more signal, called active from +8 up or from −8 down
[9] = small molecules captured by biotinylated probe aFST – biochemical, small-molecule microarray, fluorescence 635/667, stem cell growth factor project, primary screen (AID 1086); details: higher = more signal;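 further: score merges 667 nm fluorescence with signal-to-noise of each printed compound spot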
[10] = binders of probe aHhip on microarray, primary screen, stem cell growth factor project, biochemical, small-molecule microarray, fluorescence 635/667 (AID 1087); details: higher = more signal;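 further: score merges spot fluorescence at 667nm with spot signal to noise ratio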
[11] = system: PRMT1 (protein arginine N-methyltransferase 1); test: small molecules binding arginine methyltransferase PRMT1 – biochemical, small-molecule microarray, 635 nm fluorescence, primary screen (AID 1088); details: higher = more signal;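 further: binding of Prmt1 protein to compounds spotted on small-molecule microarray slides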
[12] = growth effects on S. cerevisiae YJM789 – YJM789 clinical isolate, OD600, 24 h, basal, primary screen (AID 1089); details: higher = more signal, called active from +8 up or from −8 down;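 further: growth of clinical yeast isolate S. cerevisiae YJM 789 seeded 1000 cells per well; test concentration not given here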
[13] = S. pombe growth modifiers, basal conditions – strain 972, OD600, 24 h, no modulator, primary screen (AID 1090);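 further: basal condition with compound alone and no growth modifier present; test concentration not given here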; details: S. pombe 972 growth, higher = more signal, called active from +8 up or from −8 down
[14] = budding yeast growth modifiers under rapamycin – strain BY4716, OD600, 96 h, primary screen (AID 1091); further: test concentration not given here; details: S. cerevisiae BY4716 + rapamycin, higher = more signal, called active from +8 up or from −8 down
[15] = target: Torsin-1A-interacting protein 2 (Homo sapiens) (UniProt Q8NFQ8); test: small molecules binding lysate-expressed LULL1 – cell lysate, human LULL1 lysate, 635/667 nm fluorescence, primary screen (AID 1092); details: small-molecule microarray, hLULL1 lysate binding, 635 nm fluorescence; higher = more signal;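 further: probe is lysate of COS7 cells overexpressing human LULL1; score merges per-feature 667 nm fluorescence with signal-to-noise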
Sequence of Torsin-1A-interacting protein 2 (Homo sapiens) (Q8NFQ8 whole entry, looked up): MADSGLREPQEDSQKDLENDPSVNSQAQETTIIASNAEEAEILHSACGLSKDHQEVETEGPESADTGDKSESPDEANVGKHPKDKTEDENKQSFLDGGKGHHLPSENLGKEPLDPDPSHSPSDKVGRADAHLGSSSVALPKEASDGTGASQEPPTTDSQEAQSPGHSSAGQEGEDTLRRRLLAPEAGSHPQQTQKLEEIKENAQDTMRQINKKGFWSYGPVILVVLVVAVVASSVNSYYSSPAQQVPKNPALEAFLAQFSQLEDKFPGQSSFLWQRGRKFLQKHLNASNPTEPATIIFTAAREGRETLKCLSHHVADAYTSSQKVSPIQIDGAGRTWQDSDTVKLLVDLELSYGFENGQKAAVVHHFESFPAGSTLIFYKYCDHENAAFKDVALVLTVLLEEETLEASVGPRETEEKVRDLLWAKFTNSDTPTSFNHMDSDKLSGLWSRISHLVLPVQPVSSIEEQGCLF

[16] = optical density change of DRC41 E. coli – strain DRC41, OD650, 24 h, E. coli filamentation project, primary screen (AID 1093);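 further: MC1000 strain lacking acrAB efflux and sulA so SOS filamentation is blocked; test concentration not given here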; details: E. coli DRC41 growth, higher = more signal, called active from +8 up or from −8 down
[17] = probe aLefty2 binding to arrayed compounds – biochemical, biotinylated probe, 635/667 nm fluorescence, primary screen (AID 1094); details: small-molecule microarray, higher = more signal;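 further: score merges spot fluorescence near 667 nm with spot signal-to-noise ratio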
[18] = system: Noggin (protein binding on small-molecule microarray); test: small molecules binding Noggin protein – biochemical, 635/667 nm fluorescence, primary screen (AID 1095); details: 635 nm fluorescence, higher = more signal;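 further: score merges 667 nm feature fluorescence with signal to noise over triplicate slides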
[19] = target: Neurogenic locus notch homolog protein 3 (Homo sapiens) (UniProt Q9UM47); test: small molecules binding NOTCH3 protein – biochemical, 635/667 nm fluorescence, primary screen (AID 1096); details: small-molecule microarray, 635 nm fluorescence, higher = more signal
[20] = probe aEGFR binding to arrayed compounds – biochemical, biotinylated probe, 635/667 nm fluorescence, primary screen (AID 1097); details: small-molecule microarray, higher = more signal;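 further: probe is a biotinylated anti-EGFR antibody binding compounds printed on slides; score combines fluorescence near 667 nm and signal to noise of each spot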

Compound	composite z-score [1]	composite z-score [2]	composite z-score [3]	composite z-score [4]	composite z-score [5]	composite z-score [6]	composite z-score [7]	z-score [8]	composite z-score [9]	composite z-score [10]	composite z-score [11]	z-score [12]	z-score [13]	z-score [14]	composite z-score [15]	z-score [16]	composite z-score [17]	composite z-score [18]	composite z-score [19]	composite z-score [20]
CN(C)C(=O)[C@]1(Cc2ccccc2CN=[N+]=[N-])N=C(c2ccc(OCCCO)cc2)O[C@@H]1c1ccccc1CN=[N+]=[N-]	-0.0551	1.26	0.0858	1.18	1.43	0.559	1.27	-1.45 (inactive)	1.64	-0.318	1.56	-0.0966 (inactive)	-0.16 (inactive)	4.49 (inactive)	3.59	-0.255 (inactive)	0.0112	1.18	1.11	0.0816
COc1ccc([C@H]2OC[C@@H]3CC4(CC=CC4)C(=O)N32)cc1	0.0596	-0.407	-0.129	0.479	-0.321	-0.105	1	1.43 (inactive)	-0.0135	-0.236	1.08	-0.205 (inactive)	0.0197 (inactive)	-0.451 (inactive)	1.24	-0.472 (inactive)	-0.0171	1.08	0.527	0.0376
O=C1OCCC/C=C\[C@H]2OC34C=CCN(CCN5CCOCC5)C(=O)[C@H]3N(CCCO)C(=O)[C@@H]4C12 (stereo not given in full)	-0.0893	0.95	-0.168	-1.07	-0.793	1.47	0.993	0.562 (inactive)	-0.209	-0.216	-0.622	-1.35 (inactive)	-0.632 (inactive)	-0.595 (inactive)	3.54	-0.44 (inactive)	-0.381	-0.813	-0.93	-0.199
C#CCN(CC1=CCCCC1)[C@H](c1ccccc1Br)[C@@H](O)Cc1ccccc1	0.727	0.518	-0.176	-0.123	-0.978	0.251	0.928	-2.16 (inactive)	-0.967	-0.166	0.249	0.119 (inactive)	-4.79 (inactive)	-0.655 (inactive)	1.04	1.79 (inactive)	-0.0724	-0.51	-0.721	-0.356
COc1ccc(CCN2C(=O)[C@@]3(c4ccc([N+](=O)[O-])cc4)CC(=O)N(C4CCCCC4)[C@@H]3c3ccc(CO)cc32)cc1	-0.126	0.0269	-0.148	-0.0632	-0.0731	0.0125	1.46	0.912 (inactive)	-0.135	-0.0994	1.09	-1.82 (inactive)	0.701 (inactive)	-1.83 (inactive)	0.479	0.483 (inactive)	-0.0246	0.792	0.441	-0.1
